Results filed as inconclusive are left out. Where a call stands in place of a potency, no number is given. The source made the active and inactive calls. Calls follow the shape of the dose curve; as a rule, active = well fitted curve in the direction sought with a large enough effect; inconclusive = small, poorly fitted or top-dose-only effect, or another doubt; inactive = no such curve, though single readings can be large; an effect the other way counts as inactive or inconclusive.
Key:
[1] = qHTS of pediatric cancer cell lines to identify multiple opportunities for drug repurposing: Primary screen for DAOY cells (AID 1347090); also: nearly all actives have a fitted effect of over 55% in size; also: potency is read from the fitted curve at half-maximal effect
How it was run: (§1)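 Eight- or eleven-point concentration series, 48 h treatment at 37 degrees C in growth media; readout CellTiter-Glo luminescence. Potency and efficacy were taken from the concentration-response curves.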

[2] = qHTS of pediatric cancer cell lines to identify multiple opportunities for drug repurposing: Primary screen for BT-37 cells (AID 1347094); also: potency is read from the fitted curve at half-maximal effect
How it was run: (§2)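 Plated cells (500-1,000 per well, growth media) were allowed to settle for 5 hours, treated with compound dilutions for 48 hours, then lysed with CellTiter-Glo for 15 min at room temperature before luminescence reading.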

[3] = qHTS of pediatric cancer cell lines to identify multiple opportunities for drug repurposing: Primary screen for SK-N-SH cells (AID 1347098); also: nearly all actives have a fitted effect of over 65% in size; also: potency is read from the fitted curve at half-maximal effect
How it was run: (§3)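 Cells (500-1,000/well) rested 5 h, then received compounds for 48 h; metabolically active cells were measured by CellTiter-Glo luminescence. Final concentrations spanned up to 46 µM (MIPE, 11-point) or 0.59 nM-46 µM (NPC, 8-point) in primary screens, 11-point in follow-ups.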

[4] = qHTS of pediatric cancer cell lines to identify multiple opportunities for drug repurposing: Primary screen for NB1643 cells (AID 1347099); also: nearly all actives have a fitted effect of over 50% in size; also: potency is read from the fitted curve at half-maximal effect
How it was run: as §2

[5] = qHTS of pediatric cancer cell lines to identify multiple opportunities for drug repurposing: Primary screen for BT-12 cells (AID 1347101); also: nearly all actives have a fitted effect of over 25% in size; also: potency is read from the fitted curve at half-maximal effect
How it was run: as §3

[6] = qHTS of pediatric cancer cell lines to identify multiple opportunities for drug repurposing: Primary screen for OHS-50 cells (AID 1347103); also: nearly all actives have a fitted effect of over 40% in size; also: potency is read from the fitted curve at half-maximal effect
How it was run: as §3

[7] = qHTS of pediatric cancer cell lines to identify multiple opportunities for drug repurposing: Primary screen for LAN-5 cells (AID 1347100); also: potency is read from the fitted curve at half-maximal effect
How it was run: (§4)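 Cells (500-1,000/well) in growth media were settled 5 h at 37 degrees C, then given compounds for 48 h. Viability was read as CellTiter-Glo luminescence. Primary runs used MIPE at 11 points (0.78 nM-46 µM) and NPC at 8 points (0.59 nM-46 µM); follow-ups used 11 points.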

[8] = qHTS of pediatric cancer cell lines to identify multiple opportunities for drug repurposing: Primary screen for Rh18 cells (AID 1347102); also: nearly all actives have a fitted effect of over 65% in size; also: potency is read from the fitted curve at half-maximal effect
How it was run: as §4

[9] = qHTS of pediatric cancer cell lines to identify multiple opportunities for drug repurposing: Primary screen for Saos-2 cells (AID 1347097); also: nearly all actives have a fitted effect of over 40% in size; also: potency is read from the fitted curve at half-maximal effect
How it was run: as §2

[10] = qHTS of pediatric cancer cell lines to identify multiple opportunities for drug repurposing: Primary screen for SJ-GBM2 cells (AID 1347091)
How it was run: as §1

[11] = qHTS of pediatric cancer cell lines to identify multiple opportunities for drug repurposing: Primary screen for A673 cells (AID 1347092); also: nearly all actives have a fitted effect of over 45% in size; also: potency is read from the fitted curve at half-maximal effect
How it was run: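 A673 cells (500-1,000 cells/well in growth media) were pre-incubated 5 h at 37 degrees C, then exposed to compounds for 48 h. Viability was read as CellTiter-Glo luminescence; concentration-response curves came directly from the primary screen.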

[12] = qHTS of pediatric cancer cell lines to identify multiple opportunities for drug repurposing: Primary screen for SK-N-MC cells (AID 1347093); also: potency is read from the fitted curve at half-maximal effect
How it was run: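 Metabolically active cells were quantified by ATP-dependent luminescence (CellTiter-Glo, 15 min at room temperature) following 48 h treatment. Cells had been plated at 500-1,000 per well and settled for 5 h beforehand.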

[13] = qHTS of pediatric cancer cell lines to identify multiple opportunities for drug repurposing: Primary screen for NB-EBc1 cells (AID 1347095); also: potency is read from the fitted curve at half-maximal effect
How it was run: as §2

[14] = qHTS of pediatric cancer cell lines to identify multiple opportunities for drug repurposing: Primary screen for U-2 OS cells (AID 1347096); also: nearly all actives have a fitted effect of over 50% in size
How it was run: as §4

[15] = qHTS of pediatric cancer cell lines to identify multiple opportunities for drug repurposing: Primary screen for TC32 cells (AID 1347089); also: nearly all actives have a fitted effect of over 60% in size; also: potency is read from the fitted curve at half-maximal effect
How it was run: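 Luminescent CellTiter-Glo read-out of metabolically active TC32 cells after 48 h compound exposure. Primary: MIPE 11-point, 0.78 nM–46 µM; NPC 8-point, 0.59 nM–46 µM. Confirmatory: 11-point dilutions.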

Structure (SMILES) | Potency [1] | Potency [2] | Potency [3] | Potency [4] | Potency [5] | Potency [6] | Potency [7] | Potency [8] | Potency [9] | Potency [10] | Potency [11] | Potency [12] | Potency [13] | Potency [14] | Potency [15]
O=C(Nc1ncc([N+](=O)[O-])s1)c1cccs1 | 16.8 µM (active) | 24.6 µM (active) | 24.4 µM (active) | 23.7 µM (active) | 12.3 µM (active) | 30.9 µM (active) |  |  |  |  |  |  |  |  | 
C#C[C@]1(OC(C)=O)CC[C@H]2[C@@H]3CCC4=C/C(=N/O)CC[C@@H]4[C@H]3CC[C@@]21CC |  |  |  |  | inactive |  | 23.7 µM (active) | inactive |  |  |  |  |  |  | 
O[C@@H](c1cc(C(F)(F)F)nc2c(C(F)(F)F)cccc12)[C@H]1CCCCN1 |  |  | 30.7 µM (active) |  | 15.5 µM (active) | 21.9 µM (active) |  |  | 21.1 µM (active) |  |  |  |  |  | 
CC1=C(C(=O)O)N2C(=O)[C@@H](NC(=O)[C@H](N)c3ccccc3)[C@H]2SC1 | inactive |  | inactive | inactive | inactive | inactive | inactive | inactive | inactive | inactive | inactive | inactive | inactive |  | 
CC(C)Cc1ccc(CC(=O)O)cc1 | inactive | inactive |  | inactive | inactive | inactive | inactive | inactive | inactive | inactive | inactive |  | inactive | inactive | 
O=C(Oc1cccc2cccnc12)c1ccccc1 |  | inactive |  |  | 6.17 µM (active) |  |  |  | 15 µM (active) | inactive | 0.001 µM (active) | 9.44 µM (active) |  |  | 
CNCCCCOc1ccccc1Cc1ccccc1 | inactive |  | 24.4 µM (active) |  |  | 17.4 µM (active) |  |  |  |  | 26.6 µM (active) |  | inactive | inactive | inactive
OC[C@H]1O[C@@H](Oc2ccc(O)cc2)[C@H](O)[C@@H](O)[C@@H]1O | inactive | inactive | inactive | inactive | inactive | inactive | inactive | inactive |  | inactive | inactive |  | inactive | inactive | inactive
C[N+]12CCC(CC1)C(OC(=O)C(O)(c1ccccc1)c1ccccc1)C2 (stereo not given) | inactive | inactive | inactive | inactive | inactive | inactive | inactive | inactive | inactive | inactive | inactive |  | inactive | inactive | inactive
NC(N)=NN=C(/C=C/c1ccc([N+](=O)[O-])o1)/C=C/c1ccc([N+](=O)[O-])o1 | 10.6 µM (active) | 11 µM (active) | 3.86 µM (active) | 15 µM (active) |  |  | 2.11 µM (active) | 1.19 µM (active) |  |  | 1.06 µM (active) |  | 5.31 µM (active) |  | 6.64 µM (active)
CC(C)[C@@H]1CC[C@@H](C)CC1=O | inactive | inactive | inactive | inactive | inactive | inactive | inactive |  | inactive | inactive | inactive |  | inactive | inactive | inactive
CCCCCN=C(N)N/N=C/c1c[nH]c2ccc(OC)cc12 |  | 24.6 µM (active) | 4.33 µM (active) |  | 13.8 µM (active) | 11 µM (active) | 26.6 µM (active) | 9.44 µM (active) |  |  |  |  |  |  | 
